Bioassay records deposited in PubChem by National Center for Advancing Translational Sciences (NCATS).
A selection: hits, their analogues and other compounds. The true share with any hit is near 6.6%.
HepG2 tox – counter-screen for TGF-b inhibitors: cytotoxicity in HepG2 cells; HepG2 CAGA-GFP viability, ATP luminescence, 18 h; Potency, µM (series often up to 46.1 µM), for inactives: top-dose activity change, negative = cytotoxicity, actives largely listed as cytotoxic; 0.76% of 410,000 active; AID 588856
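HepG2 CAGA-GFP cells (1000/well, DMEM with 1% FBS) received compound, then TGF-beta at 500 pg/mL final, and were incubated 18 hours at 37 degrees C. Viability was read by CellTiter-Glo luminescence. Media-only wells were set as complete cell-killing and DMSO as no toxicity.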
TGFb inhibitor – inhibitors of TGF-b signaling; HepG2 CAGA-GFP TGF-b/SMAD3 reporter, GFP fluorescence, 18 h; TGF-beta stimulated, 500 pg/mL final; Potency, µM (doses to about 46.1 µM), inactives show at the top dose activity, negative = inhibition, most hits filed as inhibitors; 1.2% of 410,000 active; AID 588855; also: % is scaled to controls: 0 for no effect and ±100 for the full control effect; nearly all actives have a fitted effect of over 65% in size
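Read-out: total well GFP (ex488/em500-530) summed from mean per-cell fluorescence. Cells: HEPG2 CAGA-GFP, 1% FBS DMEM, 18 h at 37 degrees C with 500 pg/mL final TGF-beta. Unstimulated wells served as the full-inhibition control; stimulated DMSO wells = 0%.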
HT1080-NT tox – kills 2HG-producing HT-1080-NT fibrosarcoma cells; HT-1080-NT fibrosarcoma viability, CellTiter-Glo ATP luminescence, 48 h; Potency, µM (series often up to 46.1 µM), for the others: at the top dose activity, negative = less viability, usual class: cytotoxic; 1.6% of 360,000 active;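 also: NT is the 2HG producing partner of a matched IDH1 knockdown line; 0% = DMSO-treated cells and -100% = media-only wells without cells; nearly all actives have a fitted effect of over 55% in size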
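Viability of the 2HG-overproducing fibrosarcoma line after 48 hours of compound exposure at 37 degrees C was determined by luminescence with CellTiter-Glo, and concentration-effect curves were then fitted and categorized.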
KB-3-1 tox – kills parental KB-3-1 adenocarcinoma cells; AID 1347075; Potency, µM (series often up to 46.1 µM), actives largely listed as cytotoxic; KB-3-1 viability, CellTiter-Glo ATP luminescence, 72 h; 1.4% of 400,000 active; also: % is scaled to controls: 0 for no effect and ±100 for the full control effect; nearly all actives have a fitted effect of over 60% in size
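Cytotoxicity measured as CellTiter-Glo luminescence after 72 h at 37 C. Compound titrations were pinned onto drug-naive KB-3-1 parental adenocarcinoma cells grown in DMEM with 10% FBS, and normalized data fitted to concentration-response curves.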
HT1080 IDH1KD tx – toxicity to HT-1080 IDH1 knockdown cells (counter line). HT-1080 IDH1 knockdown viability, ATP luminescence, 48 h. Potency, µM (top dose mostly 46.1 µM), without a hit: at the highest dose activity, negative = toxicity, actives largely listed as cytotoxic. 2% of 360,000 active;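 also: 0% = DMSO wells and -100% = cell-free medium wells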
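Assay cells: HT-1080 with IDH1 knockdown, 750 per well, RPMI/5% FBS. Exposure: 48 h at 37 °C following 2 h pre-incubation. Read: CellTiter-Glo luminescence; fitted concentration-response, curve class assigned.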
KB-V1 cytotox – KB-V1 MDR subline cytotoxicity | AID 1347076 | KB-V1 MDR cells viability, CellTiter-Glo, 72 h | 3.4% of 400,000 active | Potency, µM (titrated, usually from 46.1 µM), hits mostly cytotoxic; also: % is scaled to controls: 0 for no effect and ±100 for the full control effect; nearly all actives have a fitted effect of over 60% in size
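Potencies derive from concentration-effect curves fitted to normalized luminescence (CellTiter-Glo) of KB-V1 cells treated for 72 h at 37 degrees C in phenol-red-free DMEM containing 10% FBS.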
The depositor's hits bear a star; [ ] = another dose, or the depositor's remark. Calls follow the shape of the dose curve; as a rule, active = well fitted curve in the direction sought with a large enough effect; inconclusive = small, poorly fitted or top-dose-only effect, or another doubt; inactive = no such curve, though single readings can be large; an effect the other way counts as inactive or inconclusive. Potency is read from the fitted curve at half-maximal effect.

How did Cc1cc(-c2ccc(S(=O)(=O)N(C)c3ccc(C)c(C)c3)s2)on1 do in these assays?
HepG2 tox: -8%; TGFb inhibitor: inconclusive; HT1080-NT tox: inconclusive; KB-3-1 tox: 13µM*; HT1080 IDH1KD tx: inconclusive; KB-V1 cytotox: 7.3µM*

Results for COc1ccc(CNC(=O)c2cnn(-c3ccc(F)cc3)c2-n2cccc2)cc1 ?
HepG2 tox: -12%; TGFb inhibitor: -9%; KB-3-1 tox: inactive; KB-V1 cytotox: inconclusive

Results for COc1ccc(C(=O)NCC(c2cccnc2)N2CCN(c3ccccc3)CC2)cc1OC (stereo not given) ?
HepG2 tox: -10%; TGFb inhibitor: -6%; HT1080-NT tox: 0%; KB-3-1 tox: 5.2µM*; HT1080 IDH1KD tx: -8%; KB-V1 cytotox: inactive

Results for CCN(CC)CCCN(C(=O)c1cccs1)c1nc(-c2ccc(OC)cc2)cs1 ?
HepG2 tox: -44%; TGFb inhibitor: -20%; HT1080-NT tox: inconclusive; KB-3-1 tox: inconclusive; HT1080 IDH1KD tx: inconclusive; KB-V1 cytotox: 8.2µM*

What do the screens show for `CC(C)C(NC(=O)c1ccccc1)C(=O)OCC(=O)N1CCCCC1` (stereo not given)?
HepG2 tox: -3%; TGFb inhibitor: -5%; HT1080-NT tox: -6%[9.24 µM]; KB-3-1 tox: inactive; HT1080 IDH1KD tx: -2%; KB-V1 cytotox: inactive

How did CCN(CC)S(=O)(=O)c1cccc(C(=O)OCC(=O)c2ccc3c(c2)OCCO3)c1 do in these assays?
HepG2 tox: 3%; TGFb inhibitor: 6%; HT1080-NT tox: 9%; KB-3-1 tox: inactive; HT1080 IDH1KD tx: -3%; KB-V1 cytotox: 13µM*

How did COC(=O)c1ccc2c(=O)n(CCCCCC(=O)N3CCN(c4cccc(C)c4C)CC3)c(=O)[nH]c2c1 do in these assays?
HepG2 tox: -2%; TGFb inhibitor: 2.8µM*; KB-3-1 tox: inactive; KB-V1 cytotox: inactive

How did COc1ccc(CCNC(=O)c2ccc(CS(=O)(=O)c3ccc(Cl)cc3)o2)cc1OC do in these assays?
HepG2 tox: -17%; TGFb inhibitor: -10%; HT1080-NT tox: -7%; KB-3-1 tox: inactive; HT1080 IDH1KD tx: -29%; KB-V1 cytotox: 2.6µM*

How did CCCCC/C(=N\NC(=O)CCC(=O)NCc1ccccc1)c1ccccc1 do in these assays?
HepG2 tox: 9%; TGFb inhibitor: 0%; HT1080-NT tox: inconclusive; KB-3-1 tox: inconclusive; HT1080 IDH1KD tx: inconclusive; KB-V1 cytotox: inconclusive

How did COc1ccc(CN(CCC(c2ccc(F)cc2)C2CCOC(C)(C)C2)C(=O)c2ccco2)cc1 (stereo not given) do in these assays?
HepG2 tox: -33%; TGFb inhibitor: inconclusive; HT1080-NT tox: inconclusive; KB-3-1 tox: inconclusive; HT1080 IDH1KD tx: 26µM*; KB-V1 cytotox: inconclusive

Results for OCC[C@@H]1C[C@@H](O)[C@H](O)[C@@]2(OCCc3ccccc32)O1 ?
HepG2 tox: 5%; TGFb inhibitor: 2%; HT1080-NT tox: 7%; KB-3-1 tox: inactive; HT1080 IDH1KD tx: 7%; KB-V1 cytotox: inactive

How did O=C(C[n+]1ccccc1Br)c1ccc(I)cc1 do in these assays?
HepG2 tox: 4%; TGFb inhibitor: 8%; KB-3-1 tox: inconclusive; KB-V1 cytotox: inactive

How did CCN(CC)CCNC(=O)NC(=O)c1ccc(Cl)cc1 do in these assays?
HepG2 tox: 7%; TGFb inhibitor: 22%; HT1080-NT tox: -2%; KB-3-1 tox: inactive; HT1080 IDH1KD tx: 1%; KB-V1 cytotox: inactive

What do the screens show for `c1ccc(-c2nc(NCCCn3ccnc3)c3oc4ccccc4c3n2)cc1`?
HepG2 tox: 20µM*; TGFb inhibitor: inconclusive; HT1080-NT tox: inconclusive; KB-3-1 tox: inconclusive; HT1080 IDH1KD tx: inconclusive; KB-V1 cytotox: 5.8µM*

How did COc1ccc(-c2n[nH]c(=S)n2-c2ccc(C)cc2)cc1 do in these assays?
HepG2 tox: -28%; TGFb inhibitor: -1%; HT1080-NT tox: -1%; KB-3-1 tox: inactive; HT1080 IDH1KD tx: -5%; KB-V1 cytotox: inactive

Results for Cc1cc(C)n2nc(SCCC(=O)NCCc3ccccc3)nc2n1 ?
HepG2 tox: -22%; TGFb inhibitor: -19%; HT1080-NT tox: -4%; KB-3-1 tox: inactive; HT1080 IDH1KD tx: 0%; KB-V1 cytotox: 15µM*

What do the screens show for `CSc1ccccc1NS(=O)(=O)c1ccc2c(c1)OCCO2`?
HepG2 tox: 24%; TGFb inhibitor: inconclusive; HT1080-NT tox: 9%; KB-3-1 tox: inactive; HT1080 IDH1KD tx: -2%; KB-V1 cytotox: 21µM*

Results for Cc1c(C(=O)N2CCOCC2)sc(NC(=O)CCl)c1C#N ?
HepG2 tox: -8%; TGFb inhibitor: 0%; HT1080-NT tox: 13µM*; KB-3-1 tox: inconclusive; HT1080 IDH1KD tx: 12µM*; KB-V1 cytotox: inactive

Results for COc1ccc(Nc2c3ccccc3nc3ccccc23)cc1 ?
HepG2 tox: -36%; TGFb inhibitor: inconclusive; HT1080-NT tox: 9.2µM*; KB-3-1 tox: 6.5µM*; HT1080 IDH1KD tx: 12µM*; KB-V1 cytotox: inconclusive

What do the screens show for `CCn1ncc(Br)c1C(=O)Nc1cccc(F)c1`?
HepG2 tox: 1%; TGFb inhibitor: 11%; HT1080-NT tox: -5%; KB-3-1 tox: inactive; HT1080 IDH1KD tx: 5%; KB-V1 cytotox: inactive

How did Cc1cccnc1NC(=S)NC(=O)c1cncc(Br)c1 do in these assays?
HepG2 tox: -2%; TGFb inhibitor: -24%; HT1080-NT tox: 7.9µM*; KB-3-1 tox: inactive; HT1080 IDH1KD tx: 10µM*; KB-V1 cytotox: inactive

What do the screens show for `Nc1nnc(SCC(=O)NNC(=O)c2ccccc2F)s1`?
HepG2 tox: 4%; TGFb inhibitor: 0%; HT1080-NT tox: -2%; KB-3-1 tox: inactive; HT1080 IDH1KD tx: -1%; KB-V1 cytotox: inactive

What do the screens show for `NS(=O)(=O)c1ccc(NC(CNS(=O)(=O)c2ccccc2)c2ccccc2)cc1` (stereo not given)?
HepG2 tox: -12%; TGFb inhibitor: -17%; HT1080-NT tox: 3%; KB-3-1 tox: inactive; HT1080 IDH1KD tx: 1%; KB-V1 cytotox: inactive

Results for Cc1cccc(-c2nsc(SCC(=O)N3CCCC3)n2)c1 ?
HepG2 tox: -31%; TGFb inhibitor: 6%; HT1080-NT tox: 1%; KB-3-1 tox: inactive; HT1080 IDH1KD tx: -4%; KB-V1 cytotox: 16µM*

What do the screens show for `COc1cccc(CNc2ccc(S(N)(=O)=O)cc2)c1OCc1ccccc1F`?
HepG2 tox: -13%; TGFb inhibitor: -26%; HT1080-NT tox: -8%; KB-3-1 tox: inconclusive; HT1080 IDH1KD tx: -22%; KB-V1 cytotox: 21µM*
